Test results reported in PMC13494018.
Unmarked numbers belong to inactive results. No rule for the calls is given here.

B1: design_612_bdadb936-3f14-48ad-830f-718e38d81c30_1324_dldesign_0_cycle1_af2pred (protein)
chain: AFAAAIAALTAAAAATTPALATQLNAVKTAVTNTAKNAQAAPPEVKAATAAKWAEIAQGAVDAALAAAAA
B2: design_612_bdadb936-3f14-48ad-830f-718e38d81c30_715_dldesign_0_cycle1_af2pred (protein)
chain: IEQLAALARASYRAVRVAAENLAAGRLTPEQLKAAAQLAEGTEKLAKETAAAYNADPATKEKAAEFEELARFAKEVRDAARAAL
B3: design_613_5efed0bc-64ba-423b-b3f9-a246574e49bb_395_dldesign_0_cycle1_af2pred (protein)
chain: SKTAEDGIKFIKELTEIAKAAAAAGQPKSVVETIRKTLEHATKVFAAAAAEDNPEYAEKVKKAGEEALKEADKAIAA
B4: design_612_bdadb936-3f14-48ad-830f-718e38d81c30_1730_dldesign_0_cycle1_af2pred (protein)
chain: AAAAAVAKVKAAKEKAKELLEEARKLAKEDPEKAGEVLNKALTYVSKVAAQAAKDGPEAAAAAAKVLGEVLDEVAEIEKLRKEIAA
B5: design_612_bdadb936-3f14-48ad-830f-718e38d81c30_1410_dldesign_0_cycle1_af2pred (protein)
chain: MEEIRALAEEALATAEAELATMRAAQEAGDVGTAVDALRVLFRTANEAIRRLRELGGPEEYIERLEAARREAQAILAATARRAIAQA
B6: design_612_bdadb936-3f14-48ad-830f-718e38d81c30_2023_dldesign_0_cycle1_af2pred (protein)
chain: AEAETLGSLARGAISFLRTAAAYLRRKAAAAADPATAATLNAYADRLEALAEAAAKAVEEGKYEEAVALAEEGVALALEGAAAAA
B7: design_612_bdadb936-3f14-48ad-830f-718e38d81c30_608_dldesign_0_cycle1_af2pred (protein)
chain: AALVAQAAADLEAIGARYPALKPAADRALTLTPGLRLLAANTARNALPGSEEEIVEALRRMVEALEAEQARLDAA
B8: design_612_bdadb936-3f14-48ad-830f-718e38d81c30_1181_dldesign_0_cycle1_af2pred (protein)
chain: MMEEIKKLTEKGEELLKKGKELAKEGTAEAANKALAYYVEAAEYYEKALRLAKEAGAEEEFIKELEKKLQEAFANANAAAKAAIALTA
B9: design_612_bdadb936-3f14-48ad-830f-718e38d81c30_1687_dldesign_0_cycle1_af2pred (protein)
chain: MELVKRAREILERAERAETVEELRRVLAEAARLAGEAARAAIADPATAAAANEALAIALEAMRVATERARAAR
B10: design_612_bdadb936-3f14-48ad-830f-718e38d81c30_2117_dldesign_0_cycle1_af2pred (protein)
chain: EEERAAAVNAAMQAIIALQQAGQALEASGDPAAKAKGKEAYAKAGEYQKLLKEYNDDVEKVKEIAKDAAAAAAEYAAAVKKAQAA
B11: design_613_5efed0bc-64ba-423b-b3f9-a246574e49bb_150_dldesign_0_cycle1_af2pred (protein)
chain: GEKEKAVKEAKEAAEETEKVAKEAIKAAKAAGNEAAAKMAEALAKNAKKALEEAKKGTLEEAKKNLKYIESNLKNAKLILEGQ
B12: design_612_bdadb936-3f14-48ad-830f-718e38d81c30_1747_dldesign_0_cycle1_af2pred (protein)
chain: SAADVAAATQKALKKQAEKLLELAKEAAAKDKEEAKKYAKAAKKLAELMVLAGEQAGTGAEAKKEAEKIKKEVEKVVKEA
B13: design_612_bdadb936-3f14-48ad-830f-718e38d81c30_271_dldesign_0_cycle1_af2pred (protein)
chain: AARAEALAAEGEALIEQALSDATLSEEERKALLNQAAHKFVAAAGALVADRGPAAQAEITALLSKAVEAKALAEA
B14: design_613_5efed0bc-64ba-423b-b3f9-a246574e49bb_341_dldesign_0_cycle1_af2pred (protein)
chain: SEMIEKIKELGEEAKKIGKEGLAGTPEEMLKAAEKLRELMKEISRLAAEAMKESPEVEEIALAGGEALSIAAEEIAKLQAAAAAA
B15: design_612_bdadb936-3f14-48ad-830f-718e38d81c30_262_dldesign_0_cycle1_af2pred (protein)
chain: AKERVKELAKEIEKLAKEAPPEVAKHLKKAAEALKKGVEEGPGAMAEAVVTLAEAAAEAYKLDPEVGERLRRIAAEVARLAIEYQA
B16: design_613_5efed0bc-64ba-423b-b3f9-a246574e49bb_35_dldesign_0_cycle1_af2pred (protein)
chain: DQARADALIAAVDAAVAAAEAALAEDPELGLAKGAEASALIVEALKASAELSPAERARLAAALNAATARLLKVQAAAREQLA
B17: design_612_bdadb936-3f14-48ad-830f-718e38d81c30_501_dldesign_0_cycle1_af2pred (protein)
chain: DLLAKQKELSEKYERVAEIGEEARKLVGEEAAELSLKALTYYTKAMAAYAAGEATAAEAEKYEKKGEEYEKKLKELKEKELKK
B18: design_613_5efed0bc-64ba-423b-b3f9-a246574e49bb_418_dldesign_0_cycle1_af2pred (protein)
chain: AGAEAAAHLNAAFASLSKGLISTDPAEAQKYFDEAKAHLDKARALAAKDPAVAAEVQAAVDKITDLLEGGKAAR
B19: design_612_bdadb936-3f14-48ad-830f-718e38d81c30_773_dldesign_0_cycle1_af2pred (protein)
chain: SAAAEAQQRLNELLGRLTAATEAGAAVDPALASALAGKAFTELSKAHQYLLAGDVDAAQAELDKAEKLVKELEAAAAAAAAAAA
B20: design_612_bdadb936-3f14-48ad-830f-718e38d81c30_642_dldesign_0_cycle1_af2pred (protein)
chain: MREEARALLERAREALARARALAEAGGDGGEAVSLMVEALEAASRALRLARELGDEELAEEAERLLAEIRRATAAITQAVIDRA
B21: design_612_bdadb936-3f14-48ad-830f-718e38d81c30_1832_dldesign_0_cycle1_af2pred (protein)
chain: MEKAKELVKKIKELARKIKELAERLKADPSTAEQDLKEVNEALSEALELQKKVAEIGSPEDAEEANKELGKAQRAALEAHRAAAELA
B22: design_613_5efed0bc-64ba-423b-b3f9-a246574e49bb_260_dldesign_0_cycle1_af2pred (protein)
chain: AAAVGEGSKLVIEGIKALAEAAQRVAFDPEIQAKLMAQAAKATRALVQGAADPATALELAKKALEEAKKAVKEAEKVLA
B23: design_612_bdadb936-3f14-48ad-830f-718e38d81c30_247_dldesign_0_cycle1_af2pred (protein)
chain: GALGRSVARDTARAFLADPEKGKEMADIAAGVGATDAAAGRAALEELLRLAKEHPEVAEQLEAAAKKVAAAIKQAEAAAA
B24: design_612_bdadb936-3f14-48ad-830f-718e38d81c30_1983_dldesign_0_cycle1_af2pred (protein)
chain: EEKVREEAKEAIEKAKEAVEKLKEAAKADPRLAVAAKAATAALEKAKELLEENPESALKLAKTTLDLAEATLAAAA
B25: design_612_bdadb936-3f14-48ad-830f-718e38d81c30_973_dldesign_0_cycle1_af2pred (protein)
chain: GAATALAILKANLAAQVKAAAAGVGAKAAAETAKVLADSAAGIAKADPAVAAEAEKLAAEAKAASKEFAAKAEAAAAA
B26: design_612_bdadb936-3f14-48ad-830f-718e38d81c30_2254_dldesign_0_cycle1_af2pred (protein)
chain: GAAEAEEAARREEAKKLAEEYLKKVEEAAKESTGKAVEVMVKGVKELLEIGDKETANALAQEATRIISAAVRA
B27: design_612_bdadb936-3f14-48ad-830f-718e38d81c30_1696_dldesign_0_cycle1_af2pred (protein)
chain: SAEILAAQAKALELMKEAAKYNRKAGGKTAELALEAAKYATKAISYFATGEKKAEGEEEYKKAEEKLKEVKKKAA
B28: design_612_bdadb936-3f14-48ad-830f-718e38d81c30_1240_dldesign_0_cycle1_af2pred (protein)
chain: GEEEERDERARELVEKGREEAEKYIAAGKVGEAAGVVVEKAAEAHRVAVSPEVKAEINRELAAQIRRIMEAIA
B29: design_612_bdadb936-3f14-48ad-830f-718e38d81c30_557_dldesign_0_cycle1_af2pred (protein)
chain: MDQAVADRTAEALAKHAKRLLEEGLKLAKEGDLEEAKKKVEAAKQVAEVLKNLGSPKAAELGEKMLEEAKKALEEIKKR
B30: design_613_5efed0bc-64ba-423b-b3f9-a246574e49bb_304_dldesign_0_cycle1_af2pred (protein)
chain: AEAAKAAAVALAAAMLALADALAKAGDFGTALAIATLGARIVDTVVGPEAGAAFQAQRDAVISSNARAAIAAA
B31: design_612_bdadb936-3f14-48ad-830f-718e38d81c30_1961_dldesign_0_cycle1_af2pred (protein)
chain: MERLEKIEKRIEEIEKVVEEAEKKVKEGTITGEDALRLNKALAEARRIAEEAAKLDPELAKRAQAVAERASRVLVEGNKLLVA
B32: design_612_bdadb936-3f14-48ad-830f-718e38d81c30_1931_dldesign_0_cycle1_af2pred (protein)
chain: SMEELEKKREEAEKGLEEIKELAKKAAEGAKDPATAAATMAEALEKLEEYKETIELAKEVGEELAEKVRAAVNELLANVARAGAVAAA
B33: design_612_bdadb936-3f14-48ad-830f-718e38d81c30_380_dldesign_0_cycle1_af2pred (protein)
chain: SQALQTQMLIANARNLAKNAEELLKKGDVEKAEKAVEALEKLAKIAGEASPEAGKEAGKLAEEARKKVEEFKK
B34: design_612_bdadb936-3f14-48ad-830f-718e38d81c30_1230_dldesign_0_cycle1_af2pred (protein)
chain: AAAAAVATAAADAMYKQAKKQAEEAFKAAKENPEEGKKLAESALKNFELAATLYAQAGDEAKAKAVLEEGKEKYEEIMKKIKEAE
B35: design_612_bdadb936-3f14-48ad-830f-718e38d81c30_331_dldesign_0_cycle1_af2pred (protein)
chain: GKKAQAIALIDEATALLIAAQAADAETGAKLTAEAVKLLSEAIELAAELNGRAAGLIGRLLALGAAGTISPERLKELAAAAKAEIEAA
B36: design_613_5efed0bc-64ba-423b-b3f9-a246574e49bb_896_dldesign_0_cycle1_af2pred (protein)
chain: AQAEAARQAAVDALAKSGEAAVKAMKEDPERASKRASGAIANLRLLGDEETAEKVAKKLLEEAKKLGEEAYEIAKKEVEKAKENVEA
B37: design_612_bdadb936-3f14-48ad-830f-718e38d81c30_2140_dldesign_0_cycle1_af2pred (protein)
chain: DAAAAALAAAHIAKLNAIAKEGIEAAKKGDPEANAEKAVAKINAAASAAVKEMTALGANGSYITQVLQAAAEAIKKVREAAKKAK
B38: design_612_bdadb936-3f14-48ad-830f-718e38d81c30_1207_dldesign_0_cycle1_af2pred (protein)
chain: GAELLAKKAQELYKKAEELAKKAPESVEAAKKAQEYAQQSIATVAELFEKFPEAPQELKASLARIAAQAAKYYLDAQKLIKAA

molecular target: CD276, Q5ZPR3
Sequence (Q5ZPR3 whole entry): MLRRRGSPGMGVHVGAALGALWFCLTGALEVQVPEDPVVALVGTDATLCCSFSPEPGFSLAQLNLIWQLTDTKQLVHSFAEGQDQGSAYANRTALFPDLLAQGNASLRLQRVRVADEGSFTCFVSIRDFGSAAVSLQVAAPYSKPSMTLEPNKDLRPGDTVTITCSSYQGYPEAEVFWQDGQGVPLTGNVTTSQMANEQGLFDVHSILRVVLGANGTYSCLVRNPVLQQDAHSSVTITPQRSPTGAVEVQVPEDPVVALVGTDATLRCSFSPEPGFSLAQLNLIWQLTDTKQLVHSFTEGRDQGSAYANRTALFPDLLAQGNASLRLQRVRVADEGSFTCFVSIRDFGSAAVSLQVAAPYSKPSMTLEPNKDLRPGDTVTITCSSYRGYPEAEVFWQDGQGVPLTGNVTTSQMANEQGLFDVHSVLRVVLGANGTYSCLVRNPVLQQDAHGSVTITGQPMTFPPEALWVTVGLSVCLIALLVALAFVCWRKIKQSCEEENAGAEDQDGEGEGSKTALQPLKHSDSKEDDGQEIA

| Binder | binding in a display sort |
| --- | --- |
| B1 | not found |
| B2 | not found |
| B3 | not found |
| B4 | not found |
| B5 | binds (active) |
| B6 | not found |
| B7 | not found |
| B8 | not found |
| B9 | not found |
| B10 | not found |
| B11 | not found |
| B12 | not found |
| B13 | not found |
| B14 | not found |
| B15 | not found |
| B16 | not found |
| B17 | not found |
| B18 | not found |
| B19 | not found |

| Binder | binding in a display sort |
| --- | --- |
| B20 | not found |
| B21 | not found |
| B22 | not found |
| B23 | not found |
| B24 | not found |
| B25 | not found |
| B26 | not found |
| B27 | not found |
| B28 | not found |
| B29 | not found |
| B30 | not found |
| B31 | not found |
| B32 | not found |
| B33 | not found |
| B34 | not found |
| B35 | not found |
| B36 | not found |
| B37 | not found |
| B38 | not found |
